Results on five compounds are retold here after PubChem BioAssay.

Activity calls are given as the source filed them. Unless noted, how the calls were made is not given here.

Experiment [1] concerns Wnt5a (protein binding on small-molecule microarray). The experiment is described as follows: Wnt5a binders on small-molecule microarray, primary screen, biophysical, 635/667 nm fluorescence (AID 1142).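 Further: fluorescence read at 667 nm with signal to noise per printed feature.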 Particulars: 635 nm fluorescence, higher = more signal.
Experiment [2] in a line: cell viability in Huh7 cells, primary screen, cytotoxicity control for HCV replication inhibitor project, CellTiter-Glo luminescence, basal, 48 h (AID 1143).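 Further: Huh7 hepatoma cells carrying a hepatitis C replication reporter with no stimulus; test concentration not given here.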 Particulars: Huh7 HCV replicon, higher = more signal, called active from +8 up or from −8 down. For orientation: ATP-based viability assays read luminescence as a measure of living cells.
Experiment [3] can be described thus: P. aeruginosa biofilm formation inhibitors, primary screen, PAO1 strain, BacTiter-Glo luminescence, LB-PBS (AID 1144). The note with it: 12 h, higher = more signal.
A short description of experiment [4]: CREB reporter modulators without forskolin, primary screen, cell-based, PC12, CRE-LacZ reporter, unstimulated (AID 1145). The note with it: no forskolin, luminescence, 4.5 h, higher = more signal, called active from +8 up or from −8 down.
Experiment [5] in a line: CREB reporter modulators under forskolin, primary screen, cell-based, PC12, CRE-LacZ reporter, forskolin-stimulated (AID 1146).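 Further: PC12 cells with 6xCRE LacZ reporter stimulated by forskolin 10 µM; beta-galactosidase reporter signal reflecting CREB driven transcription.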 Particulars: luminescence, 4.5 h, higher = more signal, called active from +8 up or from −8 down.
Experiment [6] concerns the target Streptavidin (Streptomyces avidinii) (UniProt P22629). The experiment is described as follows: streptavidin binders on small-molecule microarray, primary screen, artefact control for SMM compound annotation, biophysical, 635/667 nm fluorescence (AID 1147).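 Further: signal reflects streptavidin binding to arrayed compounds as a control protein.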 Particulars: streptavidin binding, higher = more signal.
A short description of experiment [7]: small-molecule binders of probe aInhba, primary screen, biochemical, small-molecule microarray, 635/667 nm fluorescence (AID 1148).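 Further: score merges 667nm spot fluorescence with signal-to-noise for antibody binding to printed compounds.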 The note with it: higher = more signal.
Experiment [8] addresses Torsin-1A (Homo sapiens) (UniProt O14656). As to the kind of experiment: torsin A binders from cell lysate, primary screen, small-molecule microarray, wild-type, 635/667 nm (AID 1149). Particulars: COS7 hTOR1A-WT lysate, 635 nm fluorescence, higher = more signal.
For experiment [9] the target is unchanged. The experiment is described as follows: small-molecule binders of mutant TOR1A in lysate, primary screen, cell lysate, small-molecule microarray, COS7 lysate, 635/667 nm fluorescence (AID 1150).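 Further: score pools 667 nm emission and signal to noise measuring lysate protein binding.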 The note with it: COS7 hTOR1A mutant lysate, 635 nm fluorescence, higher = more signal.
Experiment [10] concerns Sonic hedgehog protein (Shh). As to the kind of experiment: small-molecule binders of Shh protein, primary screen, biochemical, small-molecule microarray, 635/667 nm fluorescence (AID 1151).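 Further: Shh protein binding to compounds spotted on small-molecule microarray slides; score combines spot fluorescence intensity with signal-to-noise across triplicate slides.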 The note with it: small-molecule microarray binding, 635 nm fluorescence; higher = more signal.
A short description of experiment [11]: E. coli DRC41 culture turbidity changes, primary screen, E. coli filamentation inducer project, strain DRC41, OD650, 48 h (AID 1152).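 Further: E. coli MC1000 strain DRC41 lacking acrAB efflux pump and sulA.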 Particulars: E. coli DRC41 (acrAB sulA), higher = more signal, called active from +8 up or from −8 down.
The nature of experiment [12]: small-molecule binders of probe aLefty1, primary screen, biochemical, small-molecule microarray, 635/667 nm fluorescence (AID 1153).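 Further: score merges spot fluorescence with signal-to-noise ratio from the scanned slide images.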 The note with it: higher = more signal.
Experiment [13] is described as follows: PSAC antagonists in infected red cells, primary screen, cell-based, P. falciparum Indochina, OD700, 1 h (AID 1154). Particulars: P. falciparum Indochina infected RBC osmotic lysis, higher = more signal, called active from +8 up or from −8 down.
Experiment [14] can be described thus: PSAC antagonists in infected red cells, primary screen, cell-based, P. falciparum Indochina, OD700, 2 h (AID 1155).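 Further: lysis reports solute entry through the parasite surface anion channel PSAC; channel blockers reduce lysis of infected cells.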 The note with it: P. falciparum Indochina infected erythrocytes, osmotic lysis OD700; higher = more signal, called active from +8 up or from −8 down.
A short description of experiment [15]: osmotic lysis modulators in infected erythrocytes, primary screen, PSAC antagonist project, cell-based, P. falciparum Indochina, OD700, 3 h (AID 1156). Particulars: higher = more signal, called active from +8 up or from −8 down.
Experiment [16] in a line: PSAC antagonists in infected red cells, primary screen, cell-based, P. falciparum Indochina, OD700, 18 h (AID 1157). The note with it: P. falciparum Indochina infected erythrocytes, osmotic lysis OD700, 18 h; higher = more signal, called active from +8 up or from −8 down.
The nature of experiment [17]: modulators of S6 phosphorylation in cells, primary screen, cell-based, A549, cytoblot, luminescence, serum-stimulated (AID 1158).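 Further: serum-stimulated A549 lung adenocarcinoma cells; signal is phosphorylated S6 detected by cytoblot immunostaining with HRP secondary.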 Particulars: A549 phospho-S6 cytoblot, 5 h, higher = more signal.
The target in experiment [18] is NADPH oxidase 2 (Homo sapiens) (UniProt P04839). As to the kind of experiment: NOX2-dependent H2O2 signal modulators, primary screen, NOX inhibitor project, cell-based, HEK293-NOX2, PMA-stimulated, Amplex Red fluorescence (AID 1159). Further: test concentration not given here. Particulars: 45 min, higher = more signal, called active from +8 up or from −8 down.
NADPH oxidase 2 (Homo sapiens), sequence (P04839 whole entry, looked up): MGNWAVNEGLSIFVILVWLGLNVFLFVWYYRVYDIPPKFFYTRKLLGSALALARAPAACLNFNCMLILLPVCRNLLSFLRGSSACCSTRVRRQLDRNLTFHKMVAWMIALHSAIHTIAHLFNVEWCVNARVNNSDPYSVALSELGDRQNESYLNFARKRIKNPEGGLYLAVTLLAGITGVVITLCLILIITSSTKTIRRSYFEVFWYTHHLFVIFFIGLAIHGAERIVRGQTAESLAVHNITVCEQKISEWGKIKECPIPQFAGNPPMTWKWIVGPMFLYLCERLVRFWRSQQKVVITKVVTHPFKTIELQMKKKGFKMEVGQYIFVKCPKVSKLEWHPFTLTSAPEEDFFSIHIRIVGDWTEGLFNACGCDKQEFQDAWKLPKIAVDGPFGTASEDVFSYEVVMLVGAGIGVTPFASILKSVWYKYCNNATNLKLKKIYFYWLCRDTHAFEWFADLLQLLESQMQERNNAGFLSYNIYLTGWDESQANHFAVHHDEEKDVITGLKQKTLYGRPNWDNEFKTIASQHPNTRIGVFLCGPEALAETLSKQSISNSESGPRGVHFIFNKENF
In experiment [19] the target is NADPH oxidase 4 (Homo sapiens) (UniProt Q9NPH5). As to the kind of experiment: NOX4-dependent H2O2 signal modulators, primary screen, NOX inhibitor project, cell-based, HEK293-NOX4, tetracycline-induced, Amplex Red fluorescence (AID 1160). The note with it: 45 min, higher = more signal, called active from +8 up or from −8 down.
NADPH oxidase 4 (Homo sapiens), sequence (Q9NPH5 whole entry, looked up): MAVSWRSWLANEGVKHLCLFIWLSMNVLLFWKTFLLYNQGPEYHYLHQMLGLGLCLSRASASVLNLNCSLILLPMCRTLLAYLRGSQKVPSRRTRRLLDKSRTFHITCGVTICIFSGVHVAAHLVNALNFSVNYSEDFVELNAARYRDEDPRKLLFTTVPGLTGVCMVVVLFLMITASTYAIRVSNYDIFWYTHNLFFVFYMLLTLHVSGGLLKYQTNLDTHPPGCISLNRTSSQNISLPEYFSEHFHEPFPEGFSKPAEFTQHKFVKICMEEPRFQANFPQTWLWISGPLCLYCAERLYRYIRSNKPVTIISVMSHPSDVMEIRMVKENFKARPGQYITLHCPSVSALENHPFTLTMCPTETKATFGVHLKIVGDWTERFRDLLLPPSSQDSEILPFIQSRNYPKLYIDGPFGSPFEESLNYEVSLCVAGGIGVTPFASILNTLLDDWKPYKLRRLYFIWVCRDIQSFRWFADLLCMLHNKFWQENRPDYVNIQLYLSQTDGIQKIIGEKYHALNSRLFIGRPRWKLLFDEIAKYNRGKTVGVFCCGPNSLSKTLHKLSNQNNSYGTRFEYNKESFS
Experiment [20] has as its target NADPH oxidase 5 (Homo sapiens) (UniProt Q96PH1). The experiment is described as follows: NOX5-dependent H2O2 signal modulators, primary screen, NOX inhibitor project, cell-based, HEK293-NOX5, Amplex Red fluorescence (AID 1161). The note with it: HEK293-NOX5, ionomycin, 45 min, higher = more signal.

Torsin-1A (Homo sapiens), sequence (O14656 whole entry, looked up): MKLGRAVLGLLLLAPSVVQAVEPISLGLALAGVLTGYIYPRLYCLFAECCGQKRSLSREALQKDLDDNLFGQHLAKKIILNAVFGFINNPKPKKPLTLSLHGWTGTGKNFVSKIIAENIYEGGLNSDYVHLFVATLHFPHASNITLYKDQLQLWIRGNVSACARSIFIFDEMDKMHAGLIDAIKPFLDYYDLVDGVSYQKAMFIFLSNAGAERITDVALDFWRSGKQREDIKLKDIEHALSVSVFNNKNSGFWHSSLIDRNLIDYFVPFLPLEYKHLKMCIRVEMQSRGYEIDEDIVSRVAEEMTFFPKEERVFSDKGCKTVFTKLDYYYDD
NADPH oxidase 5 (Homo sapiens), sequence (Q96PH1 whole entry, looked up): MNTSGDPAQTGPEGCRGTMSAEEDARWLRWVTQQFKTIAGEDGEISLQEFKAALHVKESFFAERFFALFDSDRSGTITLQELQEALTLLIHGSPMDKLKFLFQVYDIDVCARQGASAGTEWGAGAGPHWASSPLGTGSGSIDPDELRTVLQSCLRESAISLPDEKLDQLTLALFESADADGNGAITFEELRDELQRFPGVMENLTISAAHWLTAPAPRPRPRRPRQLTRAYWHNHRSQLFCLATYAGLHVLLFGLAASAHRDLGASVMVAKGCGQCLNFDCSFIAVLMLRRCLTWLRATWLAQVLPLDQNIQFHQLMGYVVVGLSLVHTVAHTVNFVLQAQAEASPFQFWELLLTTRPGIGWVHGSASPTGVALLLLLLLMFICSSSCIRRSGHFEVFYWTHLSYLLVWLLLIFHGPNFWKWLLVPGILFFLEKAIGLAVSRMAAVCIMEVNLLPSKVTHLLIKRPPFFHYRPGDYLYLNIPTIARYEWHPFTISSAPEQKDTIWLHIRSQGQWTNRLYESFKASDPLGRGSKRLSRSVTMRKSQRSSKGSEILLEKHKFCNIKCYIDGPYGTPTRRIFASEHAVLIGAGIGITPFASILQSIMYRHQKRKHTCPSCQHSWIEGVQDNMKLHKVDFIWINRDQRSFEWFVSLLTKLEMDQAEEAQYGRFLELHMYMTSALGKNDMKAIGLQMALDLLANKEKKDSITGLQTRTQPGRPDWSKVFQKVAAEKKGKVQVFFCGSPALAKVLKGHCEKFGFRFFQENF
Streptavidin (Streptomyces avidinii), sequence (P22629 whole entry, looked up): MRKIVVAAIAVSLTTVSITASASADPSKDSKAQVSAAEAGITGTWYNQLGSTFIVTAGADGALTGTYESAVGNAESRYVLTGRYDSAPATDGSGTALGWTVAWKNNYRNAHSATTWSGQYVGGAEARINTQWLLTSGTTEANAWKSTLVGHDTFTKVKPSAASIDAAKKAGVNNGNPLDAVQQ

Turning to `CO[C@@H]1COC(=O)CC=C[C@@H](C)[C@@H]2C=C[C@H](O)[C@@H](COC(=O)CCC[C@H]1C)O2`, the composite z-score in experiment [1] is 0.0796; in [6] it was 1.35; in experiment [7] it was -0.118; in experiment [8], 0.858; in [9], 1.6; in experiment [10] it was 1.55. This compound also registered a composite z-score in experiment [12] of 0.425. For the same compound, the z-score in [2] is -0.493 (inactive); in experiment [3], 0.0169 (inactive); in experiment [4], -2.36 (inactive); in [5] it was -1.91 (inactive); in experiment [11], -0.457 (inactive); in experiment [13], -0.977 (inactive). In addition, the z-score in experiment [14] is -1.66 (inactive); in experiment [15], -0.184 (inactive); in [16], -2.26 (inactive); in experiment [17], 0.49; in experiment [18] it was -0.521 (inactive); in experiment [19], 0.319 (inactive). This compound also gave a z-score in experiment [20] of 0.312.

For `O=C1O[C@@H](c2ccccc2)[C@@H](c2ccccc2)N2[C@@H](c3ccc(OCCO)cc3)[C@]3(C(=O)Nc4ccc(C#CCCO)cc43)[C@@H](C(=O)N3CCCCCCC3)[C@H]12`, the composite z-score is 0.825 in experiment [1]; 2.31 in [6]; 1.75 in experiment [7]; 0.782 in experiment [8]; 1.31 in experiment [9]; 1.59 in experiment [10]. For the same compound, the composite z-score in experiment [12] worked out at 2.79. In addition, the z-score is -1.11 (inactive) in experiment [2]; -0.928 (inactive) in [3]; -0.168 (inactive) in experiment [4]; 0.0629 (inactive) in experiment [5]; 0.974 (inactive) in experiment [11]; 4.33 (inactive) in [13]. Besides, the z-score in [14] was 1.27 (inactive); in experiment [15], 0.526 (inactive); in [16] it was 0.737 (inactive); in experiment [17] it was -0.178; in experiment [18], 1.6 (inactive); in experiment [19], 0.824 (inactive). Further, the z-score in experiment [20] was 1.08.

In the case of `CO[C@H]1COC(=O)[C@H](C)COC(=O)CC=C[C@@H](C)[C@H](OC)COC(=O)CC=C[C@@H]1C`, the composite z-score in experiment [1] is 0.185; in [6], -0.436; in [7] it was -0.128; in experiment [8] it was 1.03; in [9] it was 0.666; in experiment [10] it was 1.55. The same compound registered a composite z-score in experiment [12] of -0.196. Besides, the z-score in experiment [2] was -0.0182 (inactive); in [3], -0.272 (inactive); in [4] it was -0.474 (inactive); in experiment [5], 0.592 (inactive); in experiment [11], 0.738 (inactive); in experiment [13], -0.654 (inactive). Moreover, the z-score in experiment [14] was -0.285 (inactive); in [15] it was -0.654 (inactive); in experiment [16] it was -0.188 (inactive); in experiment [17], 0.648; in [18], -0.347 (inactive); in [19] it was 0.0281 (inactive). In experiment [20], the z-score turned out to be 0.625.

`C[C@@H](c1ccccc1)N1C(=O)[C@H]2[C@H]3[C@H](O)[C@H](O)CC(=NOC[C@@H](O)COCc4ccco4)[C@@H]3CC[C@H]2C1=O`: the composite z-score in experiment [1] was -0.253; in experiment [6] it was -0.485; in experiment [7], -0.176; in experiment [8], -0.304; in [9], -0.294; in experiment [10], -0.494. The compound further displayed a composite z-score in experiment [12] of -0.147. The z-score in experiment [2] was 0.333 (inactive); in [3] it was -0.0196 (inactive); in [4], -0.292 (inactive); in [5], 0.236 (inactive); in experiment [11], -0.224 (inactive); in [13] it was 0.169 (inactive). The z-score in experiment [14] is 0.32 (inactive); in experiment [15], -0.478 (inactive); in experiment [16] it was -0.138 (inactive); in [17] it was 0.403; in [18] it was 0.215 (inactive); in experiment [19] it was -1.51 (inactive). Moreover, the z-score in [20] is -0.681.

Consider `O=C1[C@H]2[C@H]3[C@H](O)[C@H](O)CC(=NOC[C@@H](O)COCc4ccco4)[C@H]3CC[C@H]2C(=O)N1Cc1ccc2c(c1)OCO2`, for which the composite z-score in [1] was 0.138; in experiment [6], -0.405; in experiment [7], -0.162; in experiment [8], 3.53; in experiment [9] it was 3.17; in experiment [10], 2.03. For the same compound, in [12], the composite z-score was -0.147. Moreover, the z-score in experiment [2] is -0.012 (inactive); in experiment [3], 2.01 (inactive); in experiment [4], -0.657 (inactive); in [5], 0.0952 (inactive); in experiment [11] it was 0.198 (inactive); in experiment [13] it was 8.99 (active). The z-score is 1.02 (inactive) in [14]; 0.107 (inactive) in experiment [15]; 0.229 (inactive) in experiment [16]; -0.552 in [17]; -0.377 (inactive) in experiment [18]; 0.718 (inactive) in experiment [19]. Moreover, in experiment [20], the z-score amounted to 0.00627.
